Measurements published in PubChem BioAssay AID651820 (National Center for Advancing Translational Sciences (NCATS), 2012).
The campaign covered roughly 340,000 compounds. About 12,000 (3.5%) were called active. About 18% were inconclusive and are not listed. What follows is part of a selection rich in actives, with near analogues and random picks from the rest. A call without a number means that no potency is given here. Values without a mark were called inactive. The call rests on the fitted dose curve; in most records, active means well fitted inhibition curve with a large enough effect; inconclusive means small, poorly fitted or top-dose-only effect, or another doubt; inactive means no such curve, though single readings can be large or run the other way.

Assay: qHTS Assay for Inhibitors of Hepatitis C Virus (HCV)
Settings: Huh7.5.1 HCVcc-Cre infection, luciferase reporter, 44 h; series mostly up to 41.8 µM
From the text: Hepatitis C virus (HCV) infects about 200 million people in the world. Many infected people progress to chronic liver disease including cirrhosis with a risk of developing liver cancer. To date, there is no effective vaccine for hepatitis C. Current therapy based on interferon is only effective in about half of the patients and is associated with significant adverse effects. The fraction of people with HCV who can complete a successful treatment is estimated to be no more than 10 percent. Recent development of direct-acting antivirals against HCV, such as protease and polymerase inhibitors, is promising but still requires combination with peginterferon and ribavirin for maximal efficacy. In addition, these agents are associated with high rate of resistance and many have significant side effects. Due to the lack of a culture system for infectious HCV, the search for new HCV drugs has been greatly hampered. […] High-throughput screening (HTS) with an infectious HCV system would cover the complete spectrum of potentially druggable targets in all stages of HCV lifecycle, and would have more biological relevance than other cell-based assays. Moreover, targeting several key processes in the viral life cycle may not only increase antiviral efficacy; more importantly, it may also reduce the capacity of the virus to develop resistance to the compound. The goal of this project is to identify novel HCV inhibitors as new therapies for hepatitis C, using a highly sensitive and specific assay platform which is based on a HCV infectious cell culture system established in the laboratory and adapted for high-throughput HCV drug screen. NIH Chemical Genomics Center [NCGC] NIH Molecular Libraries Probe Centers Network [MLPCN] MLPCN Grant: MH095511 Assay Submitter (PI): Jake Liang, NIDDK
The assay will start with plating 1,000 cells/well in 3 µL volume and culture for 4 h. Then 23 nL of compounds from the library collection will be added to each well, followed by adding 2.5 µL of HCVcc-Cre virus (~ 0.5 moi) and further cultured for 44 h before the luciferase assay. A volume of 4.5 µL luciferase substrates will be added to each well and the plates will be incubated at room temperature for 15 min. and then read for 15 sec. for the luciferase activity

SMILES	Potency	activity change, negative = inhibition
COc1ccc(OCCCON2C(=O)c3ccccc3C2=O)cc1	inactive	
CC(C)Cc1nnc(NC(=O)CCNC(=O)c2ccccc2Cl)s1	inactive	
O=C(NC(=O)c1ccccc1)NC(=O)c1ccccc1	inactive	
Cn1cccc1C(=O)OCC(=O)c1ccc(Br)s1	inactive	
O=C(OCC(=O)N1CCc2ccccc21)C1CCCN1S(=O)(=O)c1ccc(Cl)cc1 (stereo unspecified)	inactive	
CCOC(=O)CSc1nc2c(c(=O)n(C)c(=O)n2C)n1Cc1ccccc1F	inactive	
C#CCOCCOCCOCCNc1nc(N2CCN(C(=O)[C@H](CCCCN)n3cc(CCC(=O)O)nn3)CC2)nc(N2CCN(C(=O)[C@H](CCCCN)n3cc(CC(C)O)nn3)CC2)n1 (stereo partly specified)	inactive	
CC1=CC(=Cc2sc3ccccc3[n+]2C)C=C(C)O1	5.01 µM (active)	
COC(=O)c1c(-c2ccsc2)oc2ccc(-c3cc(OC)c(OC)c(OC)c3)cc12	12.6 µM (active)	
COc1ccc(C(CNC(=O)c2ccc(S(=O)(=O)Nc3ccccc3C)cc2)N2CCOCC2)cc1 (stereo unspecified)	inactive	
Cc1nnc(NC(=O)c2ccc3nccnc3c2)s1	inactive	
COc1cc2c(cc1OC)C(c1ccncc1)CC(=O)N2 (stereo unspecified)	inactive	
CCOC(=O)[C@H]1[C@H]2COc3ccc(Br)cc3[C@@H]2N2C(=O)CN(C)C(=O)[C@@]12C	inactive	
NC(=O)NC(=O)C(OC(=O)CCNS(=O)(=O)c1ccccc1)c1ccccc1 (stereo unspecified)	inactive	
COc1ccc(-c2nn(-c3ccccc3)cc2/C=N/Nc2ccccn2)cc1OC	10 µM (active)	
CC(C)(C)C(=O)COC(=O)c1cc(S(=O)(=O)N2CCCCC2)ccc1N1CCOCC1	inactive	
CCN(C(=O)CN1C(=O)/C(=C/c2ccc(F)cc2)SC1=S)C1CCS(=O)(=O)C1 (stereo unspecified)	inactive	
Nc1ccc(Nc2ccccc2)cc1	inactive	
CN(c1cccc(NC(=O)c2ccc(CN3CCc4ccccc4C3)cc2)c1)S(C)(=O)=O	11.2 µM (active)	
Cc1ccccc1OCC(=O)Nc1ccc(N2CCN(C(=O)C(C)C)CC2)c(Cl)c1	31.6 µM (active)	
COc1ccc(C(CNC(=O)c2ccc(NS(=O)(=O)c3ccc(F)c(C)c3)cc2)N(C)C)cc1 (stereo unspecified)	inactive	
Cc1cccc(NC(=O)c2ccc(COc3ccccc3[N+](=O)[O-])o2)n1	25.1 µM (active)	
O=C(COC(=O)Cc1ccc([N+](=O)[O-])cc1)NC1CCCCCC1	inactive	
Cc1cccc(OCC(O)CN2CCN(CCN3C(=O)c4cccc5cccc(c45)C3=O)CC2)c1C (stereo unspecified)	8.91 µM (active)	
O=C(COC(=O)/C=C/c1ccc(OC(F)F)cc1)NC1CCCCC1	inactive	
O=c1oc2ccccc2cc1-c1csc(Nc2ccc(O)cc2)n1	31.6 µM (active)	

SMILES	Potency	activity change, negative = inhibition
CCCOc1ccc(-c2nc(N)n[nH]2)cc1	inactive	
CCOc1ccc2nc(N(CCCN(C)C)C(=O)c3ccc(C(=O)c4ccccc4)cc3)sc2c1	inactive	
COc1ccc(/C=N/Nc2ncnc3sc4c(c23)CCCC4)cc1O	11.2 µM (active)	
O=C(Nc1ccc(OC(F)(F)F)cc1)c1ccc2c(c1)no[n+]2[O-]	31.6 µM (active)	
COc1ccc(CNC(=O)C2(CC3CC(c4ccccc4)=NO3)CCN(C(=O)c3cccc(O)c3)CC2)cc1 (stereo unspecified)		-11.6% [at 8.37 µM]
Cc1nn(C(C)C(=O)N2CCOCC2)c(=O)c2nn(-c3ccccc3)c(C)c12 (stereo unspecified)	inactive	
O=C(Nc1ccncc1)c1cc2ccccc2o1	inactive	
CCOc1ccccc1OCC(=O)Nc1ccccc1C(=O)NC1CC1	inactive	
CCOC(=O)c1sc(=NC(=O)c2ccc(Br)cc2)n(C)c1C	inactive	
Cn1nc(C(=O)OCC(=O)N(Cc2ccccc2)C(C)(C)C)c2ccccc2c1=O	inactive	
CC(=O)c1c(C)[nH]c(C(=O)COC(=O)CCOc2ccc(C)cc2)c1C	inactive	
Cc1noc(C)c1CSCC(=O)Nc1ccc(Br)cc1Cl	inactive	
CN(CC(=O)NCCc1ccc(F)cc1)CC(=O)Nc1ccc(F)c(F)c1F	inactive	
CCC(C)(C)n1nnnc1C(c1cccs1)N1CCN(Cc2ccccc2)CC1 (stereo unspecified)	inactive	
C#CCOCCOCCOCCNc1nc(N2CCN(C(=O)CCCCCCCCCCNC(=O)[C@H](CCCCN)n3cc(C)nn3)CC2)nc(N2CCN(C(=O)CCCCCCCCCCNC(=O)[C@H](CO)n3cc(CCCSC)nn3)CC2)n1	inactive	
CC1CCN(C(=O)COC(=O)c2cc(S(=O)(=O)N3CCOCC3)ccc2Cl)CC1	inactive	
Cc1ccc(S(=O)(=O)N2CCCCC2)cc1C(=O)N1CCN(CCO)CC1	inactive	
CCOC(=O)c1ccc(NC(=O)CCn2c(=O)oc3ccccc32)cc1	inactive	
COC(=O)[C@]1(Cc2ccccc2)N[C@H](CN(C)S(=O)(=O)c2ccc(OC(F)(F)F)cc2)[C@@H]2C(=O)N(Cc3ccccc3)C(=O)[C@@H]21	7.08 µM (active)	
O=C(NCC1CCCCC1)c1cc(S(=O)(=O)N2CCCCC2)ccc1N1CCOCC1	inactive	
COc1ccc(C2C3=C(CCCC3=O)N(CC(=O)O)C3=C2C(=O)CCC3)cc1	inactive	
O=C(CSc1nc2ccccc2c(=O)n1-c1ccccc1F)N1CCOCC1	inactive	
Cc1ccc(NC(=O)CN(C)C(=O)c2cccc(S(=O)(=O)N3CCCC3)c2)cc1	inactive	
CN(CC(=O)Nc1ccc(F)c(F)c1F)C(=O)Cn1cnc2c1c(=O)n(C)c(=O)n2C	inactive	
COc1ccc(-c2nnc(-c3ccc4ccccc4c3)o2)cc1	inactive	
